# Screening results as filed in PubChem BioAssay.
# ALOX12 inhib: blocks human 12-lipoxygenase activity; P18054; purified 12-hLO, xylenol orange hydroperoxide absorbance; Potency, µM (top dose mostly 57.1 µM), without a hit: at the top dose activity change, negative = inhibition, usual class: inhibitors; 0.12% of 150,000 active; note: nearly all actives have a fitted effect of over 55% in size
# Target sequence (P18054 whole entry, looked up): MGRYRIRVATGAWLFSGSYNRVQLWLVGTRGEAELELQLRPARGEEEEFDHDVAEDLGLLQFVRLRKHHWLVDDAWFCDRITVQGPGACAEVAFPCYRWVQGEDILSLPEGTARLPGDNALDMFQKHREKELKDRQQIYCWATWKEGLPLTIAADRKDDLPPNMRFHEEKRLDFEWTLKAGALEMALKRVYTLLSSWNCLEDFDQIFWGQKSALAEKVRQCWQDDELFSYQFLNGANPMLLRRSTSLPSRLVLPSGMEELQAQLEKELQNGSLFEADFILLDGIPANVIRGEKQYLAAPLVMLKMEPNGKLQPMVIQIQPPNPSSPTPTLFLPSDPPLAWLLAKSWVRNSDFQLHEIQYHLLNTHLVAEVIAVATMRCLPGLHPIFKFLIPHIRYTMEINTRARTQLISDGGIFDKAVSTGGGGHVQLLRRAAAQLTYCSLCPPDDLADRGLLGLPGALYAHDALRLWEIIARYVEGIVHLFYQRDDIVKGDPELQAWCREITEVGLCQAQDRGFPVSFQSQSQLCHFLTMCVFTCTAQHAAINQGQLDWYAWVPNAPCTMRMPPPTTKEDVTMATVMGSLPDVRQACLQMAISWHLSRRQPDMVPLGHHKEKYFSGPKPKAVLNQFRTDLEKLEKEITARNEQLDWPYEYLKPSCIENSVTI
#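 Purified human 12hLO (150 nM final) was preincubated with compounds for 15 min at room temperature in 25 mM Hepes pH 7.0, 0.01% Triton X-100, then reacted with 40 uM arachidonic acid for 30 min. Hydroperoxide was detected with ferrous iron/xylenol orange.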
# 15-hLO-2 inh: inhibitors of human 15-lipoxygenase 2 (ALOX15B); O15296; purified 15hLO-2, xylenol orange hydroperoxide absorbance; Potency, µM (doses to about 57.1 µM), without a hit: top-dose activity change, negative = inhibition, usual class: inhibitors; 0.56% of 110,000 active; note: nearly all actives have a fitted effect of over 60% in size
#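 Purified human 15hLO-2 (50 nM) preincubated 15 min with compound, then 45 uM arachidonic acid for 90 min at RT in 25 mM Hepes pH 7.5, 0.01% Triton X-100. Hydroperoxide detected by Fe-xylenol orange; 573/405 nm absorbance ratio.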
# * hit, by the source's call; ? = inconclusive; . = not tested or not shown; [ ] = remark or other dose. Only a selection was taken, and hits are over-represented in it overall. Calls come from the whole dose curve; as a rule, active = well fitted curve in the direction sought with a large enough effect; inconclusive = small, poorly fitted or top-dose-only effect, or another doubt; inactive = no such curve, though single readings can be large; an effect the other way counts as inactive or inconclusive. % is set by controls: 0 for no effect and ±100 for the full control effect; potency is the fitted concentration of half-maximal effect.
SMILES,ALOX12 inhib,15-hLO-2 inh
OC[C@@H]1NC[C@@H](O)[C@H]1O,2%,-6%
O=CNc1ncn[nH]1,0%[11.4 µM],7%[11.4 µM]
CCc1cccc(NC(=O)CSCc2cc(=O)[nH][nH]2)c1,1%,10%
O=C(NCc1nc2ccccc2[nH]1)c1ccc(Cl)c(S(=O)(=O)N2CCCC2)c1,2%,35%
O=C(O)c1cc(O)c2c(c1)[C@H]([C@H]1c3cc(C(=O)O)cc(O)c3C(=O)c3c(O[C@@H]4OC(CO)C(O)C(O)C4O)cccc31)c1cccc(O[C@@H]3OC(CO)C(O)C(O)C3O)c1C2=O (stereo not given in full),-3%,10µM*
O=C(NC(=S)Nc1ccccc1)c1ccc(-c2ccccc2)cc1,0%,.
CC(C)[C@H]1C(=O)C(C(N)=O)=C(O)[C@]2(O)C(=O)C3=C(O)c4c(O)ccc(N(C)C)c4C[C@H]3C[C@@H]12,-1%,9%
O=c1c2ccccc2sn1-c1cc(S(=O)(=O)N2CCOCC2)ccc1N1CCOCC1,2.2µM*,0.5µM*
COc1ccc(NC(=O)CSc2ccc3c4c(cccc24)C(=O)c2ccccc2-3)cc1,0%,16µM*
O=C(c1ccccc1)N1CCN(c2ccc(NCc3ccc4c(c3)OCO4)cc2)CC1,?,20µM*
CCCCCCc1cc2cc(-c3nnc(-c4ccccc4O)o3)c(=O)oc2cc1O,-16%,25µM*
O=c1[nH]c(=O)n([C@H]2C[C@H](O)[C@H](CO)O2)cc1/C=C\Br,-4%,2%
c1c[nH]c(CN2CCOCC2)n1,0%[11.4 µM],-6%[11.4 µM]
COc1ccc2c(c1)CCc1c(C(=O)NC3CCCCC3)noc1-2,1%,-4%
COC(=O)c1ccc(CCc2cc(O)ccc2O)cc1,3.5µM*,12%[11.4 µM]
CCOC(=O)c1cc(-c2ccccc2)sc1NC(=O)C(C)(C)C,3%,4%
COc1ccc(CCN2C(=O)CC(N3CCOCC3)C2=O)cc1OC (stereo not given),-5%,.
S=C(NCCCc1ccccc1)Nc1ccc(Cl)cc1,-20%,.
O=[N+]([O-])c1cc(Cc2cc([N+](=O)[O-])c3cccnc3c2O)c(O)c2ncccc12,-7%[11.4 µM],25%[11.4 µM]
Cc1ccc(C2=C(Cl)C(=O)C(c3ccc(C)cc3)=C(Cl)C2=O)cc1,-7%[11.4 µM],-21%[11.4 µM]
Cc1nn(-c2ccccc2)c2[nH]c(=O)c(CNc3ccc(N4CCOCC4)cc3)cc12,?,16µM*
CCCn1c(SCC(=O)N2N=C3/C(=C/c4ccc(OC)cc4)CCCC3C2c2ccc(OC)cc2)n[nH]c1=O (stereo not given),-1%,.
COc1ccccc1NC(=S)NC(=O)CCCOc1ccc(Cl)cc1Cl,?,20µM*
Nc1ccc(O)cc1C(=O)OCC(=O)c1ccc(C2CCCCC2)cc1,-6%,.
c1ccc(-n2nnnc2Oc2cccc3cccnc23)cc1,9%,5%
SMILES,ALOX12 inhib,15-hLO-2 inh
O=C(O)C[C@@H]1CCCc2ccccc2[C@H]1O,-4%,-5%
COc1ccc2c(c1)OC(=O)CC2c1ccccc1C (stereo not given),-3%[0.00818 µM],-20%[0.0915 µM]
COc1ccc(CCN2C(=O)CC(Nc3ccc(N4CCOCC4)cc3)C2=O)cc1OC (stereo not given),?,25µM*
S=C(NCc1ccc(Cl)cc1)Nc1ccc(Cl)cc1Cl,-3%,.
CC1=C[N+](=O)c2ccccc2[N+]1=O,-3%[11.4 µM],-8%[11.4 µM]
COc1ccc(CCNC(=S)Nc2cc(C)ccc2C)cc1,7.9µM*,25µM*
[N-]=[N+]=N[C@@H]1[C@H](O)[C@H](CO)O[C@@H]1n1cnc2c(N)ncnc21,0%[11.4 µM],-3%[11.4 µM]
Cc1c(C(=O)NC(=S)Nc2ccc(NC(=O)c3cccs3)cc2)oc2ccccc12,?,7.9µM*
C=CCN1c2ccccc2[C@]23C[C@@H](C(=O)OC)N(C(=O)COCc4ccccc4)C2=NC(C(=O)OC)=C(C(=O)OC)[C@H]13,4%[11.4 µM],.
C/C=C(/C(=C/C)c1ccc(O)cc1)c1ccc(O)cc1,?,16µM*
O=C(CSc1ccccc1C(=O)NCc1ccccc1)NC12CC3CC(CC(C3)C1)C2,1%,.
Cc1cccc(NC(=O)CN2C(=O)S/C(=C\c3cc(C)n(C)c3C)C2=O)c1,0%,.
CC1(C)Cc2[nH]c(=S)c(C#N)cc2CO1,?,16µM*
